High-throughput results (PubChem BioAssay)
In the library only some 9.2% were active in any assay of this set; here they are far more common.
HPGD inh = qHTS Assay for Inhibitors of HPGD (15-Hydroxyprostaglandin Dehydrogenase); 15-hydroxyprostaglandin dehydrogenase [NAD(+)] (Homo sapiens), P15428; purified HPGD, NADH fluorescence kinetic, PGE2 substrate; 150,000 tested, 4.3% active; Potency, µM, actives largely listed as inhibitors; AID 894, 2007
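NADH formation kinetics: reaction with 30 uM PGE2 and 1 mM NAD+ (final), 20 nM enzyme, Tris-HCl pH 8 with Tween 20, after 15 min compound preincubation at room temperature. Fluorescence change, last versus first of five reads.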
KDM4E inh = qHTS Assay for Inhibitors of Human Jumonji Domain Containing 2E (JMJD2E); Lysine-specific demethylase 4E (Homo sapiens), B2RXH2; JMJD2E catalytic domain, FDH-coupled NADH fluorescence (FDH is formaldehyde dehydrogenase); Potency, µM (doses to about 57.1 µM), usual class: inhibitors; 230,000 tested, 1.6% active; AID 2147, 2009; further: nearly all actives have a fitted effect of over 50% in size
ALDH1A1 inh = qHTS Assay for Inhibitors of Aldehyde Dehydrogenase 1 (ALDH1A1); Aldehyde dehydrogenase 1A1 (Homo sapiens), P00352; 220,000 tested, 7.3% active; Purified ALDH1A1, NADH fluorescence, propionaldehyde substrate; AID 1030, 2008; Potency, µM (series often up to 75.3 µM), actives largely listed as inhibitors
Target sequence (P00352 whole entry, looked up): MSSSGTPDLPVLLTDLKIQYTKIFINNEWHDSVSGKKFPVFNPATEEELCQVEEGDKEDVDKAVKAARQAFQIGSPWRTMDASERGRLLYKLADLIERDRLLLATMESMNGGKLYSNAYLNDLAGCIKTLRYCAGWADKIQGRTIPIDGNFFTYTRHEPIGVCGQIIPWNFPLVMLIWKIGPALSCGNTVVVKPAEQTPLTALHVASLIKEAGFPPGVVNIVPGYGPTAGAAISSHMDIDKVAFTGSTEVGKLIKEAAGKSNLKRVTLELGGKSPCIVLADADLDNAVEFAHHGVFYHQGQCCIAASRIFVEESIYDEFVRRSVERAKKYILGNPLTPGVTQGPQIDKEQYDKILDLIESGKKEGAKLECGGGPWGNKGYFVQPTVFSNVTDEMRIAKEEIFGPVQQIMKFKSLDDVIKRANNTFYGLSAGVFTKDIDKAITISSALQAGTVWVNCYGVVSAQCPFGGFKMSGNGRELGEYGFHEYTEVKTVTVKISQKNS
HTT ATP protect = qHTS Multiplex Assay to Identify Dual Action Probes in a Cell Model of Huntington: Cytoprotection (ATP); Potency, µM (series often up to 56.4 µM), hits mostly activators; AID 1471, 2008; PC12 HTT-Q103 induced, cytoprotection, ATP luminescence, 40 h; 230,000 tested, 0.14% active; active means well fitted curve in the direction sought with a large enough effect; inconclusive means small, poorly fitted or top-dose-only effect, or another doubt; inactive means no such curve, though single readings can be large; an effect the other way counts as inactive or inconclusive; further: nearly all actives have a fitted effect of over 45% in size
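Cells were plated at 1500 per well in phenol red-free DMEM with 5% equine and 5% calf serum. Tebufenozide (100 nM final) and compounds were added, then ATPlite reagent, and luminescence was read.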
Lamin A splicing = qHTS Assay for Modulators of Lamin A Splicing; AID 1487, 2009; HeLa LMNA splicing GFP/RFP minigene ratio, 48 h; 200,000 tested, 0.01% active; Potency, µM (highest dose often 46.1 µM), most hits filed as inhibitors; active means well fitted inhibition curve with a large enough effect in the signal ratio, with a control signal flat, not every such curve was filed as active; inconclusive means small, poorly fitted or top-dose-only effect, or effect the other way, or a change in a side signal; the % refers to the signal ratio
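S3 HeLa stable clones carrying a lamin A-EGFP splicing minigene plus DsRed2 were seeded at 600 cells/well in Opti-MEM with 2% FBS, pin-dosed and incubated 48 h at 37°C. Acumen cytometry (488 nm) gave the GFP/RFP total-intensity ratio.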
HttQ103 aggreg = qHTS Multiplex Assay to Identify Dual Action Probes in a Cell Model of Huntington: Aggregate Formation (GFP); 220,000 tested, 1.1% active; AID 1688, 2009; Potency, µM (highest dose often 46.1 µM), hits mostly inhibitors; PC12 HttQ103-GFP aggregates, Acumen cytometry, 40 h; active means well fitted curve in the direction sought with a large enough effect; inconclusive means small, poorly fitted or top-dose-only effect, or another doubt; inactive means no such curve, though single readings can be large; an effect the other way counts as inactive or inconclusive; further: nearly all actives have a fitted effect of over 60% in size
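PC12 cells stably carrying ecdysone-inducible HTT exon 1 Q103–GFP were induced with tebufenozide (100 nM final) and treated with library compounds in titration. GFP aggregates in lysates were counted by laser scanning cytometry.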
Each line names hits and unclear results; the compound was inactive in the other large screens. Unless noted, the call rests on the fitted dose curve; in most records, active means well fitted inhibition curve with a large enough effect (not every such curve was filed as active); inconclusive means small, poorly fitted or top-dose-only effect, or another doubt; inactive means no such curve, though single readings can be large or run the other way.

N=C(N)N	none (no result: HTT ATP protect, HttQ103 aggreg)
Cc1ccc(-c2ccc(/C=C3\C(=O)ON=C3c3ccccc3)o2)c([N+](=O)[O-])c1	HPGD inh 1.26µM, ALDH1A1 inh 8.91µM, Lamin A splicing inconclusive
CCOC(=O)Cn1nnnc1C(CC)N(Cc1cc2ccc(C)cc2[nH]c1=O)C1CCCC1 (stereo not given)	KDM4E inh inconclusive, ALDH1A1 inh 20µM
Fc1ccc(N=C2NN=C(c3cc(F)ccc3F)CS2)cc1	KDM4E inh inconclusive, ALDH1A1 inh inconclusive, Lamin A splicing inconclusive, HttQ103 aggreg inconclusive
CCC(CO)N=C1CC(C)(C)CC(=O)/C1=C(/O)CCCN1C(=O)c2ccccc2C1=O (stereo not given)	none (no result: HPGD inh)
[O-]/C(=C(\C(=S)Nc1cccc2ccccc12)[n+]1ccccc1)c1ccc(OC(F)F)cc1	KDM4E inh inconclusive, ALDH1A1 inh 19µM (no result: HPGD inh)
COc1ccc(-c2nnc3n(CCc4ccccc4)c(=O)c4ccccc4n23)cc1OC	ALDH1A1 inh 1.8µM (no result: HPGD inh)
CCOC(=O)C1=C(N)Oc2ccc(Br)cc2[C@@H]1[C@@H](C#N)C(=O)OCC	ALDH1A1 inh inconclusive (no result: Lamin A splicing, HttQ103 aggreg)
O=C(COc1ccc(Br)cc1Br)NC1CCCC1	none (no result: HPGD inh, Lamin A splicing)
CC1CC(C)CN(C(=O)CCCn2c(=S)[nH]c3ccccc3c2=O)C1 (stereo not given)	HPGD inh 25.1µM, ALDH1A1 inh inconclusive
CCOc1ccc(CNC(=O)c2ccc3c(c2)sc2nc(-c4ccc(OC)cc4)cn23)cc1	none (no result: HPGD inh, KDM4E inh, ALDH1A1 inh, HTT ATP protect, HttQ103 aggreg)
O=C(NC(=S)NC(=O)c1ccccc1F)c1ccccc1F	HPGD inh 12.6µM, ALDH1A1 inh 2µM
O=[N+]([O-])c1cccc(Cl)c1NCCNS(=O)(=O)c1ccccc1	ALDH1A1 inh 11µM
COc1ccc2c(c1)O[C@H](c1ccc3c(c1)OCO3)[C@@H](OC(=O)N[C@H]1CCCc3ccccc31)C2=O	HTT ATP protect inconclusive, Lamin A splicing inconclusive
O=C(COc1ccccc1Cl)NC(=S)Nc1ccc(CN2CCOCC2)cc1	HPGD inh 25.1µM (no result: HTT ATP protect)
O=C(Nc1nc(=S)ss1)c1c(F)cccc1F	HPGD inh inconclusive, ALDH1A1 inh 22µM
COc1ccc(N(C(C)C(=O)N/N=C/c2ccc(OC(C)C)cc2)S(C)(=O)=O)cc1 (stereo not given)	ALDH1A1 inh 14.1µM, Lamin A splicing inconclusive
Cc1ccc2[nH]c3c(c2c1)CN(C(=O)CN1CCN(c2ccccn2)CC1)CC3	ALDH1A1 inh 10µM
COc1ccc(NC(=O)CSc2c(C)n[nH]c2C)cc1	ALDH1A1 inh 16µM
S=C1NC2=C(CCC/C2=C\c2ccc(Cl)cc2)C(c2ccc(Cl)cc2)N1 (stereo not given)	ALDH1A1 inh 13µM (no result: HPGD inh, Lamin A splicing)
COc1ccc2sc(C)[n+](C)c2c1	KDM4E inh 20µM, ALDH1A1 inh inconclusive, HTT ATP protect 11µM (no result: HPGD inh, Lamin A splicing)
CCC(C)(C)C1CCC(=NNS(=O)(=O)c2ccc(C)c([N+](=O)[O-])c2)CC1 (stereo not given)	ALDH1A1 inh 7.9µM
C=CCN1C(=O)CN=C1Nc1cc(C)ccc1C	ALDH1A1 inh 3.55µM
Cc1ccc2[nH]c3c(c2c1)CN(C(=O)CN1CCN(Cc2ccc4c(c2)OCO4)CC1)CC3	ALDH1A1 inh inconclusive, HttQ103 aggreg inconclusive
Cc1nc2cnc(Oc3ccccc3)nc2n(CCC#N)c1=O	ALDH1A1 inh inconclusive (no result: KDM4E inh, Lamin A splicing, HttQ103 aggreg)
COc1ccc(OC)c(C2=Nn3c(nnc3-c3cc(OC)c(OC)c(OC)c3)SC2)c1	ALDH1A1 inh inconclusive, Lamin A splicing inconclusive
CC(C(=O)O)c1ccc2c(c1)[nH]c1ccc(Cl)cc12 (stereo not given)	HTT ATP protect 0.35µM
COc1c(C)cc(C(=O)C2CCCN(C(=O)c3cc(C)nc(C)n3)C2)cc1C (stereo not given)	KDM4E inh inconclusive (no result: HPGD inh, Lamin A splicing)
O=C(O)Cc1ccc(C(=O)c2ccccc2F)s1	HPGD inh 16µM, ALDH1A1 inh 5µM
CCOC(=O)c1c(NC(=O)Cc2cccs2)sc(C(=O)NC2CCCCC2)c1C	none
COc1ccc(Cl)cc1NC(=O)c1c(NCc2ccc(C)o2)sc2c1CCC(C)C2 (stereo not given)	none (no result: HPGD inh, KDM4E inh, ALDH1A1 inh, HTT ATP protect, HttQ103 aggreg)
CNc1oc(Cc2ccccc2)nc1S(=O)(=O)c1ccccc1	ALDH1A1 inh 25µM
